Assay results reported in PubChem BioAssay (Tox21).
Records with an inconclusive call do not appear. Active and inactive are the calls of the source. Unless noted, calls follow the shape of the dose curve; as a rule, active = well fitted curve in the direction sought with a large enough effect in the repeat runs; inconclusive = weak or mixed curves; inactive = no such curve, though single readings can be large; an effect the other way counts as inactive or inconclusive.

Key:
[1] = qHTS assay to identify small molecule agonists of the peroxisome proliferator-activated receptor delta (PPARd) signaling pathway - cell viability counter screen (AID 743211); also: nearly all actives have a fitted effect of over 55% in size
How it was run: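 In the same wells used for beta-lactamase reporter measurement, cytotoxicity is scored by CellTiter-Glo. HEK293H PPARd-bla cells receive compound for 17 h at 37C following a 5 h settling period.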

[2] = target: Peroxisome proliferator-activated receptor delta (Homo sapiens) (UniProt Q03181); experiment: qHTS assay to identify small molecule agonists of the peroxisome proliferator-activated receptor delta (PPARd) signaling pathway (AID 743212; calls by dose curve;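 also: HEK293H cells with PPARd UAS beta-lactamase reporter GeneBLAzer system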)
How it was run: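 Beta-lactamase reporter read by fluorescence (LiveBLAzer B/G FRET, 2 h, room temperature). Test agents, in DMSO, incubated at 37 C with PPARd-bla HEK293H cells.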

[3] = qHTS assay to identify small molecule antagonists of the peroxisome proliferator-activated receptor delta (PPARd) signaling pathway - cell viability counter screen (AID 743213); also: nearly all actives have a fitted effect of over 50% in size
How it was run: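 Agonist-stimulated (L165041, 300 nM final) HEK293H PPARd UAS-bla cells are exposed to compounds for 17 h at 37 C, and ATP-based luminescence (CellTiter-Glo) from the same wells reports cytotoxicity.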

[4] = target: Peroxisome proliferator-activated receptor delta (Homo sapiens) (UniProt Q03181); experiment: qHTS assay to identify small molecule antagonists of the peroxisome proliferator-activated receptor delta (PPARd) signaling pathway (AID 743215; active = well fitted inhibition curve with a large enough effect in the signal ratio in the repeat runs, not every such curve was filed as active; the % refers to the signal ratio; also: series mostly up to about 62 µM)
How it was run: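 Agonist L165041 (300 nM final) added with compound to PPARd-bla HEK293H UAS-bla reporter cells; 17 h incubation at 37 C. Read-out: LiveBLAzer FRET substrate, 2 h at room temperature, fluorescence intensity.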

[5] = target: Bile acid receptor (Homo sapiens) (UniProt Q96RI1); experiment: qHTS assay to identify small molecule antagonists of the farnesoid-X-receptor (FXR) signaling pathway (AID 743217; active = well fitted inhibition curve with a large enough effect in the signal ratio in the repeat runs, not every such curve was filed as active; the % refers to the signal ratio)
How it was run: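 Antagonist mode: chenodeoxycholic acid at 50 uM final stimulates a UAS-driven beta-lactamase reporter in HEK 293T FXR-bla cells during 16 h, 37C compound exposure. Read-out is FRET substrate fluorescence after 2 h at room temperature.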

[6] = qHTS assay to identify small molecule agonists of the farnesoid-X-receptor (FXR) signaling pathway - cell viability counter screen (AID 743218); also: nearly all actives have a fitted effect of over 45% in size
How it was run: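 Viability counter screen in the same wells: CellTiter-Glo luminescence, 30 min room-temperature incubation, measured after the beta-lactamase read. Cells were GeneBLAzer FXR-UAS-bla HEK 293T, compound-treated 16 h at 37C.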

[7] = target: Bile acid receptor (Homo sapiens) (UniProt Q96RI1); experiment: qHTS assay to identify small molecule agonists of the farnesoid-X-receptor (FXR) signaling pathway (AID 743220; active = well fitted activation curve with a large enough effect in the signal ratio in the repeat runs, not every such curve was filed as active; the % refers to the signal ratio)
How it was run: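 FXR-UAS-bla HEK 293T cells carrying a UAS-driven beta-lactamase reporter were plated for 5 h at 37C/5% CO2, then exposed to DMSO-dissolved Tox21 10K compounds for 16 h at 37C. A LiveBLAzer B/G FRET substrate was loaded for 2 h at room temperature before fluorescence reading.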

[8] = target: Vitamin D3 receptor (Homo sapiens) (UniProt P11473); experiment: qHTS assay to identify small molecule agonists of the vitamin D receptor (VDR) signaling pathway (AID 743222; calls by dose curve)
How it was run: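 Agonist mode, beta-lactamase reporter: fluorescence from LiveBLAzer B/G FRET substrate (2 h, room temperature) read after 16 h compound treatment at 37 C of VDR-bla cells, which were pre-incubated 4 h after seeding.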

[9] = target: Vitamin D3 receptor (Homo sapiens) (UniProt P11473); experiment: qHTS assay to identify small molecule antagonists of the vitamin D receptor (VDR) signaling pathway (AID 743223; active = well fitted inhibition curve with a large enough effect in the signal ratio in the repeat runs, not every such curve was filed as active; the % refers to the signal ratio)
How it was run: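 Inhibition of agonist-driven VDR signalling is scored in VDR-bla cells: 3 nM final 1alpha,25-dihydroxyvitamin D3 plus compound, 16 h at 37C, then beta-lactamase detection by FRET substrate fluorescence after 2 h.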

[10] = qHTS assay to identify small molecule antagonists of the farnesoid-X-receptor (FXR) signaling pathway - cell viability counter screen (AID 743221; active = well fitted cell-killing curve with a large enough effect in the repeat runs, not every such curve was filed as active; also: nearly all actives have a fitted effect of over 50% in size)
How it was run: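 Here viability was scored by luminescence after CellTiter-Glo addition to wells already read for beta-lactamase. Prior treatment: compound plus CDCA (50 uM final), 16 h, 37 C, HEK 293T FXR-bla cells.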

Measured: Potency

Bile acid receptor (Homo sapiens), sequence (Q96RI1 whole entry, looked up): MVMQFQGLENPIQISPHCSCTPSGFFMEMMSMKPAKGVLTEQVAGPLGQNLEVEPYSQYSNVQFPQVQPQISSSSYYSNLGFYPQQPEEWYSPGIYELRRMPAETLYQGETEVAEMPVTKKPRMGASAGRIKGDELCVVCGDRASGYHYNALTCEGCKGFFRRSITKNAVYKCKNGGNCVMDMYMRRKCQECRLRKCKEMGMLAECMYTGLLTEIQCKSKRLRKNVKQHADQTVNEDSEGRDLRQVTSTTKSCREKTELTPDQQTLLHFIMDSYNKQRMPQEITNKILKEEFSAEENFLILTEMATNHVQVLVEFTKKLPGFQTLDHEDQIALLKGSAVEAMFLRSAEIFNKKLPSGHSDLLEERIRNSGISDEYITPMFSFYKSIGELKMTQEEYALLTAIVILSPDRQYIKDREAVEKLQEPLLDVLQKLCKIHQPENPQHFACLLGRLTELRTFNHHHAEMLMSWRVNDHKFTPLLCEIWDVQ
Peroxisome proliferator-activated receptor delta (Homo sapiens), sequence (Q03181 whole entry, looked up): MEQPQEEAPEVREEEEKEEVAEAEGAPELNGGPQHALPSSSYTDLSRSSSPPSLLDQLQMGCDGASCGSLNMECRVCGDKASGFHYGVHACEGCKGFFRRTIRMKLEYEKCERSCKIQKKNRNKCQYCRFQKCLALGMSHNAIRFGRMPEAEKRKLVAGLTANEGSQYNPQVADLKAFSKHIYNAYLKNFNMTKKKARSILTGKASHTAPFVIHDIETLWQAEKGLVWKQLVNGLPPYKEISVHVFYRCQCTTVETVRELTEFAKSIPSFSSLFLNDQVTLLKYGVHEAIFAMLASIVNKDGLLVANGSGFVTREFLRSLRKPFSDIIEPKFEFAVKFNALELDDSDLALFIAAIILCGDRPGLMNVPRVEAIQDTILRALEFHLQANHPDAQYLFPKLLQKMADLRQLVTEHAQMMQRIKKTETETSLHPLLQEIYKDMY
Vitamin D3 receptor (Homo sapiens), sequence (P11473 whole entry, looked up): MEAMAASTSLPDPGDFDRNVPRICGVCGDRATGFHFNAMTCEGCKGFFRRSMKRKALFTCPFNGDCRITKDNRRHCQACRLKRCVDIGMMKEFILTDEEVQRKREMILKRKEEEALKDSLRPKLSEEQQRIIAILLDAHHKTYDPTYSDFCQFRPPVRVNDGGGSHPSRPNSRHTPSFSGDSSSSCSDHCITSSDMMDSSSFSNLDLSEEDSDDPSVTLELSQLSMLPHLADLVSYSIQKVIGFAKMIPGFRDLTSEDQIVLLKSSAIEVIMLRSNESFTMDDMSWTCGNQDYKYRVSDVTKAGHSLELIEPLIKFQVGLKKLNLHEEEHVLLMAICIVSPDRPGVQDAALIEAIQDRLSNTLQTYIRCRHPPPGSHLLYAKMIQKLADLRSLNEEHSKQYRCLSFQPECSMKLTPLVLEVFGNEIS

C[N+](C)(C)CCOC(N)=O
not listed: [10]
inactive: all other assays above

CCCCC(=O)O[C@]1(C(=O)CO)CC[C@H]2[C@@H]3CCC4=CC(=O)CC[C@]4(C)[C@H]3[C@@H](O)C[C@@]21C
not listed: [8] | [9]
inactive: all other assays above

C=CC(C)(C)CC(=O)OC
inactive: all assays above

NC(=O)N(O)[C@@H]1COc2cc(OCc3ccccc3)ccc21
not listed: [8]
inactive: all other assays above

CC(CCO)CCc1ccccc1 (stereo not given)
not listed: [8]
inactive: all other assays above

O=C1NCCN1
inactive: all assays above

c1ccc(COCc2ccccc2)cc1
inactive: all assays above

Cc1ccc(S(=O)(=O)NC2CCCCC2)cc1
not listed: [8] | [9]
inactive: all other assays above

Cc1ccccc1N1C(=O)c2cc(S(N)(=O)=O)c(Cl)cc2NC1C (stereo not given)
not listed: [9]
inactive: all other assays above

CCOC(=O)C(C)Oc1ccc(Oc2nc3ccc(Cl)cc3o2)cc1 (stereo not given)
not listed: [9]
inactive: all other assays above

CC(C)CCCC(=O)O
not listed: [9]
inactive: all other assays above
